# Test results: PubChem BioAssay (EPA / NIEHS)
# Records with an inconclusive call do not appear. Active and inactive are the calls of the source. How the source made its calls, unless noted: active means hit-call score of the fitted dose curve at least 0.9, where 1 is the maximum; inactive means score below 0.9.
# Legend:
# [1] = ATG_PXRE_CIS: Attagene CIS-FACTORIAL HepG2 Assay for human Pregnane X Receptor Element (PXRE) (AID 2282957); conditions: HepG2 Attagene CIS-FACTORIAL PXRE reporter, mRNA; actives raise or lower the signal
# How it was run: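 Read-out: fluorescence of reporter-specific RT-PCR products resolved by capillary electrophoresis, fitted bidirectionally relative to DMSO. Human HepG2 liver cells carried transfected cis-promoter reporter units and were exposed to chemicals for 24 h.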
# [2] = ATG_PPRE_CIS: Attagene CIS-FACTORIAL HepG2 Assay for human Peroxisome Proliferator-activated Response Element (PPRE) (AID 2282958); conditions: HepG2 PPRE cis-element reporter, Attagene transcription factor profiling; actives raise or lower the signal
# How it was run: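 In this cell-based multiplex, a PPRE cis element drives a reporter sequence in transiently transfected HepG2 cells. Following 24 h treatment, labeled cDNA amplicons are sized and quantified by capillary electrophoresis, with DMSO defining baseline.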
# [3] = ATG_RORE_CIS: Attagene CIS-FACTORIAL HepG2 Assay for human RAR-related Orphan Receptor Element (RORE) (AID 2282959); conditions: HepG2 Attagene cis-factorial RORE reporter, mRNA; actives raise or lower the signal
# How it was run: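 Endogenous factor activity at a cis response element is read as reporter transcript levels in HepG2 cells, 24 h post-dose. Transcripts are quantified by RT-PCR with capillary electrophoresis, and data fitted in both directions against DMSO.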
# [4] = ATG_Sox_CIS: Attagene CIS-FACTORIAL HepG2 Assay for human SRY-box transcription factor (SOX) (AID 2282960); conditions: HepG2 Attagene cis-factorial SOX reporter, mRNA; actives raise or lower the signal
# How it was run: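 Measures mRNA induction of a SOX1-associated reporter in HepG2 after 24 h dosing. Fluorescently labelled RT-PCR fragments are separated by capillary electrophoresis, and gain or loss relative to DMSO control is fitted.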
# [5] = target: Transcription factor Sp1 (Homo sapiens) (UniProt P08047); experiment: ATG_Sp1_CIS: Attagene CIS-FACTORIAL HepG2 Assay for human Specificity Protein 1 (Sp1) (AID 2282961); conditions: HepG2 Sp1 cis-reporter transcription, actives raise or lower the signal
# Sequence of Transcription factor Sp1 (Homo sapiens) (P08047 whole entry, looked up): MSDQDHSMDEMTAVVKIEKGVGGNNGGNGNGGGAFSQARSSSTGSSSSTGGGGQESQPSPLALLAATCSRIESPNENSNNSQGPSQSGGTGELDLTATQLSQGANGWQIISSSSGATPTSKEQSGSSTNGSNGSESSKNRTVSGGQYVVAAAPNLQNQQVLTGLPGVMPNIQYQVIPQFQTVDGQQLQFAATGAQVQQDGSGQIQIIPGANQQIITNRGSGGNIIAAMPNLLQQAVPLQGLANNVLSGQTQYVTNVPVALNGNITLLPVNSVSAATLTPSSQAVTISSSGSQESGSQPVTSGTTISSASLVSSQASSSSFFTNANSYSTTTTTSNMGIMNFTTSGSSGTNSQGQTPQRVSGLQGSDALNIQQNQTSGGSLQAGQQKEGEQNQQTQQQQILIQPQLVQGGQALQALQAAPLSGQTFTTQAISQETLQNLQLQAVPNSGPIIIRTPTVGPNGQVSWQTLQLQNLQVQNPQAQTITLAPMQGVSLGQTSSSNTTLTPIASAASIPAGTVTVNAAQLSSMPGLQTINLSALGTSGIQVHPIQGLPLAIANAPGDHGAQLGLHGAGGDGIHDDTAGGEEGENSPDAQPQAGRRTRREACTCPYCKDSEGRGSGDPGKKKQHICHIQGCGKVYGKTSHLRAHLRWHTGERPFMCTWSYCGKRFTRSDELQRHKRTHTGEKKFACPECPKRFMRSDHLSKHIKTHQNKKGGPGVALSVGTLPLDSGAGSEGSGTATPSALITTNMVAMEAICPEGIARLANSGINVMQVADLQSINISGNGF
# How it was run: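 Cells: HepG2, transiently transfected with cis-regulated multiplexed reporters. Exposure: 24 h. Detection: reporter transcripts amplified, fluorescently labeled, restriction-digested and sized by capillary electrophoresis. Analysis: bidirectional fit relative to DMSO.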
# [6] = ATG_SREBP_CIS: Attagene CIS-FACTORIAL HepG2 Assay for human Sterol Regulatory Element Binding (SREBP) (AID 2282962); conditions: HepG2 Attagene cis-factorial SREBP reporter, mRNA; actives raise or lower the signal
# How it was run: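 Readout: fluorescent reporter-transcript peaks resolved by capillary electrophoresis after RT-PCR. Cells were human HepG2 carrying transfected cis-promoter reporter constructs, dosed for 24 h. Gain or loss of signal was fitted against DMSO controls.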
# [7] = target: Signal transducer and activator of transcription 3 (Homo sapiens) (UniProt P40763); experiment: ATG_STAT3_CIS: Attagene CIS-FACTORIAL HepG2 Assay for human Signal Transducer and Activator of Transcription 3 (STAT3) (AID 2282963); conditions: HepG2, Attagene cis-factorial STAT3 reporter transcription; actives raise or lower the signal
# Sequence of Signal transducer and activator of transcription 3 (Homo sapiens) (P40763 whole entry, looked up): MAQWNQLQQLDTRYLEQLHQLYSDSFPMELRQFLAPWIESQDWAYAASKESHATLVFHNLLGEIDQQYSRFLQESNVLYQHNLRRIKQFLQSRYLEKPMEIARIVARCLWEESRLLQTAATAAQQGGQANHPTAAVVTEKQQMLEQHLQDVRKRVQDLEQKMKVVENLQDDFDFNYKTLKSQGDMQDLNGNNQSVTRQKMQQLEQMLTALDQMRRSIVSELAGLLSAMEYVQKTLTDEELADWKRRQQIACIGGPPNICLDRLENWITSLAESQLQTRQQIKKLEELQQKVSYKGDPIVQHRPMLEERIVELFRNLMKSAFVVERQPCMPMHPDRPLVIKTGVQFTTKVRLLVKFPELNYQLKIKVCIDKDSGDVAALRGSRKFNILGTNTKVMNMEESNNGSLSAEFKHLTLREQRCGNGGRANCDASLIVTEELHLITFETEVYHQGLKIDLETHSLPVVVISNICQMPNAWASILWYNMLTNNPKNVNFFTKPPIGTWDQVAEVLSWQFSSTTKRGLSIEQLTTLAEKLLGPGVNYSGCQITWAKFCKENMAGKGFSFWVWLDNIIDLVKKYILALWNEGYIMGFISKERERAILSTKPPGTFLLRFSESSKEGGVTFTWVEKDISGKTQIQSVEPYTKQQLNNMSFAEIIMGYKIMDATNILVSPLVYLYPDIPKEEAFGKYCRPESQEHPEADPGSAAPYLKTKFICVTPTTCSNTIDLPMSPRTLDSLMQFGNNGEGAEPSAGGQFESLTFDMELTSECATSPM
# How it was run: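 HepG2, MRTU-transfected, 24 h dosing. RNA → RT → PCR → FAM label → HpaI → CE. Bidirectional fit vs DMSO.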
# [8] = ATG_TA_CIS: Attagene CIS-FACTORIAL HepG2 Assay for human TA Basal Promoter (AID 2282964); conditions: HepG2 Attagene CIS-factorial TA basal promoter reporter; actives raise or lower the signal
# How it was run: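 Background internal-marker endpoint from a 52-component HepG2 cis-reporter panel. Cells treated 24 h; reporter transcripts quantified via RT-PCR and CE fluorescence against DMSO baseline.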
# [9] = ATG_TCF_b_cat_CIS: Attagene CIS-FACTORIAL HepG2 Assay for human T-Cell-Factor with beta-catenin (TCF/b-cat) (AID 2282965); conditions: HepG2 TCF/beta-catenin cis-reporter transcription, actives raise or lower the signal
# How it was run: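 HepG2 cells transiently transfected with multiple cis-promoter-regulated reporter transcription units, so endogenous transcription factor activity is measured. Reporter mRNA read 24 hours after dosing by RT-PCR, fluorescent labelling and capillary electrophoresis; bidirectional fitting against DMSO.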
# [10] = ATG_TAL_CIS: Attagene CIS-FACTORIAL HepG2 Assay for human TAL Basal Promoter (AID 2282966); conditions: HepG2 Attagene cis-factorial TAL promoter reporter; actives raise or lower the signal;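 further: background control endpoint measuring basal TAL promoter reporter mRNA not a specific factor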
# How it was run: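 HepG2, transient MRTU transfection, 24 h compound exposure; RNA → oligo(dT) RT → PCR → 6-FAM primer extension → HpaI digest → CE fluorescence. Bidirectional curve fit vs DMSO. Background-control readout.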
# [11] = ATG_TGFb_CIS: Attagene CIS-FACTORIAL HepG2 Assay for human Transforming Growth Factor (TGF) (AID 2282967); conditions: HepG2 Attagene CIS TGFb reporter, mRNA transcription; actives raise or lower the signal
# How it was run: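 Liver HepG2 line, cis-factorial reporter panel, 24 h dosing. Quantitation: RT-PCR products labeled with 6-FAM, cut with HpaI, resolved by capillary electrophoresis; DMSO-referenced bidirectional analysis.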
# [12] = ATG_VDRE_CIS: Attagene CIS-FACTORIAL HepG2 Assay for human Vitamin D Receptor Element (VDRE) (AID 2282968); conditions: HepG2 VDRE cis-reporter transcription, actives raise or lower the signal
# How it was run: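 Steps: transfect HepG2 with multiple reporter transcription units; dose chemicals 24 h; isolate RNA; RT-PCR; label with 6-FAM primer extension; HpaI digest; capillary electrophoresis. Curves fitted both directions against DMSO.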
# [13] = target: Nuclear receptor subfamily 1 group I member 3 (Homo sapiens) (UniProt Q14994); experiment: ATG_CAR_TRANS: Attagene TRANS-FACTORIAL HepG2 Assay for human Constitutive Androstane Receptor (CAR) (AID 2282969; active means hit-call score of the fitted dose curve at least 0.9, where 1 is the maximum;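 further: activators raise reporter mRNA above DMSO so AC50 marks induction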); conditions: HepG2 Attagene TRANS-FACTORIAL CAR reporter
# Sequence of Nuclear receptor subfamily 1 group I member 3 (Homo sapiens) (Q14994 whole entry, looked up, the tested form may be a part): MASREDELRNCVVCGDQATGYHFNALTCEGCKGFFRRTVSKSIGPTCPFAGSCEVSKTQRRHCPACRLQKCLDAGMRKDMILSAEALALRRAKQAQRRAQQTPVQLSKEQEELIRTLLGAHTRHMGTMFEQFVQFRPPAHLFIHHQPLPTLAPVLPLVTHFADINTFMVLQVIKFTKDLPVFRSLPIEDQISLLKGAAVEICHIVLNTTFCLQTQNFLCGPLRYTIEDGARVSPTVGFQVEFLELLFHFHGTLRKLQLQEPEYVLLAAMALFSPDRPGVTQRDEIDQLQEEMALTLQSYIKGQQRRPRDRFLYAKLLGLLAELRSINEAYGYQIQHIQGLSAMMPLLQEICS
# How it was run: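 Steps: transient transfection of HepG2 with multiple GAL4-UAS reporter units; 24 h compound incubation; RNA isolation, RT-PCR, 6-FAM primer extension, HpaI digest; capillary electrophoresis. Gain-of-signal relative to DMSO negative control.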
# [14] = target: X-box-binding protein 1 (Homo sapiens) (UniProt P17861); experiment: ATG_Xbp1_CIS: Attagene CIS-FACTORIAL HepG2 Assay for human X-box Binding Protein 1 (XBP1) (AID 2282972); conditions: HepG2 XBP1 cis-element reporter, Attagene multiplex; actives raise or lower the signal
# Sequence of X-box-binding protein 1 (Homo sapiens) (P17861 whole entry, looked up, the tested form may be a part): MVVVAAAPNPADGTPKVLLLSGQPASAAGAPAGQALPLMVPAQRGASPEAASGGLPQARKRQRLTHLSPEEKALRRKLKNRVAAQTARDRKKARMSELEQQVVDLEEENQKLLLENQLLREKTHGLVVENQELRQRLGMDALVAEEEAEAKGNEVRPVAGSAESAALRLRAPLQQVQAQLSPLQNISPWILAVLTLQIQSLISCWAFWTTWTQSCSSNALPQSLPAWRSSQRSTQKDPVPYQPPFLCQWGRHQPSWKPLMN
# How it was run: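 Read-out: fluorescent reporter mRNA fragments resolved by capillary electrophoresis after RT-PCR. Human HepG2 liver cells carried transfected cis-promoter reporter units and were exposed to chemicals for 24 hours. Gain or loss of signal fitted relative to DMSO baseline.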
# [15] = target: Androgen receptor (Homo sapiens) (UniProt P10275); experiment: ATG_AR_TRANS: Attagene TRANS-FACTORIAL HepG2 Assay for human Androgen Receptor (AR) (AID 2282973; active means hit-call score of the fitted dose curve at least 0.9, where 1 is the maximum); conditions: HepG2 Attagene TRANS-FACTORIAL AR reporter transcription
# Sequence of Androgen receptor (Homo sapiens) (P10275 whole entry, looked up, the tested form may be a part): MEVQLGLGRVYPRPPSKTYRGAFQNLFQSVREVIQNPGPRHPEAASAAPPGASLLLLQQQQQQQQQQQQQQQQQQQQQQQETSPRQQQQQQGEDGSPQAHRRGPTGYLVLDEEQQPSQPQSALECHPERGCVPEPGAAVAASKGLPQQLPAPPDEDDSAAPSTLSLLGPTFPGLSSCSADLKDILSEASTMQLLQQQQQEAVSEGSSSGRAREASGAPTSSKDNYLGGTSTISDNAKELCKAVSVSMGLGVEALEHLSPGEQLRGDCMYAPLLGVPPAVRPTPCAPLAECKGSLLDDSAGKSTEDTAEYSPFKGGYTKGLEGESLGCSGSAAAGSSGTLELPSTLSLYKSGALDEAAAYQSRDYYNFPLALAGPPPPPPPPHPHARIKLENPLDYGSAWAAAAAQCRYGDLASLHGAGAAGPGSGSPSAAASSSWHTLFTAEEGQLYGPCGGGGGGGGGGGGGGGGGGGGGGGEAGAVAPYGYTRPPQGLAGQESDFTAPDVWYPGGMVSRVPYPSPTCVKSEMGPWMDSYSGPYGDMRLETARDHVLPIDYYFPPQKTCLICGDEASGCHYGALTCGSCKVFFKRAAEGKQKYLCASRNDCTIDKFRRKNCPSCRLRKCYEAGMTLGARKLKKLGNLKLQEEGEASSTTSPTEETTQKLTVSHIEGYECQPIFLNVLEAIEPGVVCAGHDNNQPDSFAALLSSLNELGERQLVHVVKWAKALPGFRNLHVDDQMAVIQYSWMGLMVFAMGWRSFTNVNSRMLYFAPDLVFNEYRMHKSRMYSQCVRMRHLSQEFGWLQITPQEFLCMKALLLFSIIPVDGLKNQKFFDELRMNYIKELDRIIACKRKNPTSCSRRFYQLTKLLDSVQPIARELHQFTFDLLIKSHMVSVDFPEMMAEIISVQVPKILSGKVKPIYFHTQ
# How it was run: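 Readout is reporter transcript abundance, quantified by fluorescent RT-PCR products separated on capillary electrophoresis. Human HepG2 liver cells carried transiently transfected NR-Gal4 chimera plus GAL4-UAS reporter constructs and were dosed for 24 h; activity scored upward versus DMSO.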
# [16] = ATG_GAL4_TRANS: Attagene TRANS-FACTORIAL HepG2 Assay for GAL4 (Internal Marker) (AID 2282976; active means hit-call score of the fitted dose curve at least 0.9, where 1 is the maximum); conditions: HepG2 Attagene TRANS GAL4 internal marker reporter
# How it was run: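 RT-PCR/capillary electrophoresis readout of reporter mRNA. HepG2, transient MRTU transfection (GAL4-UAS reporters), 24 h compound exposure. Background-control endpoint, positive direction vs DMSO baseline.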
# [17] = target: Estrogen receptor (Homo sapiens) (UniProt P03372); experiment: ATG_ERa_TRANS: Attagene TRANS-FACTORIAL HepG2 Assay for human Estrogen Receptor alpha (ERa) (AID 2282970; active means hit-call score of the fitted dose curve at least 0.9, where 1 is the maximum); conditions: HepG2 Attagene TRANS ERa GAL4 reporter, mRNA
# Sequence of Estrogen receptor (Homo sapiens) (P03372 whole entry, looked up, the tested form may be a part): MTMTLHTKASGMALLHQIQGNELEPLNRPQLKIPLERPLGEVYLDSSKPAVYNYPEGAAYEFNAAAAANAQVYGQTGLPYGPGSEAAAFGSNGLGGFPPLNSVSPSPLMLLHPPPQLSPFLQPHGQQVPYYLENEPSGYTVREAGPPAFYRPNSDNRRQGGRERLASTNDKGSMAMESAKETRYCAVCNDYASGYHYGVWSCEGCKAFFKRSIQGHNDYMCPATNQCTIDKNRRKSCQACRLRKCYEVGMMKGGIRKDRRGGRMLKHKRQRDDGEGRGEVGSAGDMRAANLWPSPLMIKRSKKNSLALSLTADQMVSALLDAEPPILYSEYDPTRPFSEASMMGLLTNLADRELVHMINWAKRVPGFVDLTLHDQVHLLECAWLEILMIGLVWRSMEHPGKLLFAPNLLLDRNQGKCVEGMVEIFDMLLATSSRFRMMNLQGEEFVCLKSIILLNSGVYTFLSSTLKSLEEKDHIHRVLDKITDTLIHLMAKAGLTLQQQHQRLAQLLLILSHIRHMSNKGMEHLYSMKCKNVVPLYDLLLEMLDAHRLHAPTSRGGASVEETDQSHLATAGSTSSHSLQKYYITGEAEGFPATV
# How it was run: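 Reporter mRNA induction after 24 hours, detected by fluorescent RT-PCR and capillary electrophoresis, gives the read-out. Cells are HepG2 transiently transfected with GAL4-UAS reporter transcription units responding to chimeric NR-Gal4. Activity is taken as gain of signal over DMSO baseline.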
# [18] = target: Steroid hormone receptor ERR1 (Homo sapiens) (UniProt P11474); experiment: ATG_ERRa_TRANS: Attagene TRANS-FACTORIAL HepG2 Assay for human Estrogen-Related Receptor alpha (ERRa) (AID 2282971; active means hit-call score of the fitted dose curve at least 0.9, where 1 is the maximum); conditions: HepG2 Attagene TRANS reporter, ERRa transactivation
# Sequence of Steroid hormone receptor ERR1 (Homo sapiens) (P11474 whole entry, looked up, the tested form may be a part): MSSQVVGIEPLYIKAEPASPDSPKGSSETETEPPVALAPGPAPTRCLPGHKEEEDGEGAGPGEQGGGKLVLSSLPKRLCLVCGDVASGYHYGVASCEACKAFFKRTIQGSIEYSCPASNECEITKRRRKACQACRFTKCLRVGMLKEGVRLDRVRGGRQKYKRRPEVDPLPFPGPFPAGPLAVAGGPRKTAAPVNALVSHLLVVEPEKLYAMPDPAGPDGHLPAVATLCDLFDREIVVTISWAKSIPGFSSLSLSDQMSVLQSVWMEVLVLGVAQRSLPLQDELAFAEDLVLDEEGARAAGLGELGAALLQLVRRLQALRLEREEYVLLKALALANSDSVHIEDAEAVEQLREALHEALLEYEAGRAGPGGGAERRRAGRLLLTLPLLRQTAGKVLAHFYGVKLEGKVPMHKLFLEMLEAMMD
# How it was run: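 Transfected HepG2, 24 h dosing, ERRa-Gal4 chimera driving GAL4-UAS reporter. Readout: reporter mRNA via RT-PCR plus capillary electrophoresis (fluorescence). Positive direction vs DMSO control.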
# [19] = ATG_M_19_TRANS: Attagene TRANS-FACTORIAL HepG2 Assay for M19 Transcription Factor (Internal Marker) (AID 2282974; active means hit-call score of the fitted dose curve at least 0.9, where 1 is the maximum); conditions: HepG2 Attagene TRANS-FACTORIAL M19 internal marker reporter
# How it was run: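 Reporter mRNA induction was measured in transfected HepG2 cells 24 h after dosing. Endpoint fitted upward relative to DMSO and serves as a background control within the multiplexed TRANS panel.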
structure (smiles),measurement,setting,value
CCCCC(CC)COC(=O)c1ccc(C(=O)OCC(CC)CCCC)c(C(=O)OCC(CC)CCCC)c1 (centres undefined),outcome,[1],inactive
same,outcome,[2],inactive
same,outcome,[3],inactive
same,outcome,[4],inactive
same,outcome,[5],inactive
same,outcome,[6],inactive
same,outcome,[7],inactive
same,outcome,[8],inactive
same,outcome,[9],inactive
same,outcome,[10],inactive
same,outcome,[11],inactive
same,outcome,[12],inactive
same,outcome,[13],inactive
same,outcome,[14],inactive
same,outcome,[15],inactive
same,outcome,[16],inactive
OCCCBr,outcome,[1],inactive
same,outcome,[2],inactive
same,outcome,[3],inactive
same,outcome,[4],inactive
same,outcome,[5],inactive
same,outcome,[6],inactive
same,outcome,[7],inactive
same,outcome,[8],inactive
same,outcome,[9],inactive
same,outcome,[10],inactive
same,outcome,[11],inactive
same,outcome,[12],inactive
same,outcome,[17],inactive
same,outcome,[18],inactive
same,outcome,[14],inactive
Cn1cc(-c2ccccc2)c(=O)c(-c2cccc(C(F)(F)F)c2)c1,outcome,[19],inactive
CC(C)COC(=O)c1ccccc1C(=O)OCC(C)C,AC50,[1],26.1 µM (active)
same,AC50,[3],44.3 µM (active)
same,outcome,[4],inactive
same,outcome,[5],inactive
same,outcome,[6],inactive
same,outcome,[7],inactive
same,AC50,[8],56.4 µM (active)
same,outcome,[9],inactive
same,outcome,[10],inactive
same,outcome,[11],inactive
same,outcome,[17],inactive
same,AC50,[14],65.8 µM (active)
CCCSC(=O)N(CCC)CCC,AC50,[1],27.1 µM (active)
same,outcome,[3],inactive
same,outcome,[4],inactive
same,outcome,[5],inactive
same,outcome,[6],inactive
same,outcome,[7],inactive
same,outcome,[8],inactive
same,outcome,[9],inactive
same,outcome,[10],inactive
same,outcome,[11],inactive
same,outcome,[12],inactive
same,outcome,[13],inactive
same,outcome,[14],inactive
same,outcome,[16],inactive
CCCCCOC(=O)c1ccccc1C(=O)OCCCCC,AC50,[1],27.3 µM (active)
same,outcome,[3],inactive
same,outcome,[4],inactive
same,outcome,[5],inactive
same,outcome,[6],inactive
same,outcome,[7],inactive
same,outcome,[8],inactive
same,outcome,[9],inactive
same,outcome,[10],inactive
same,outcome,[11],inactive
same,AC50,[12],89.8 µM (active)
same,outcome,[13],inactive
same,outcome,[17],inactive
same,outcome,[14],inactive
same,outcome,[16],inactive
CCC[CH2][Sn]([Cl])([CH2]CCC)[CH2]CCC,outcome,[1],inactive
same,outcome,[3],inactive
same,outcome,[4],inactive
same,AC50,[5],0.412 µM (active)
same,outcome,[6],inactive
same,outcome,[7],inactive
same,AC50,[8],0.698 µM (active)
same,AC50,[9],0.591 µM (active)
same,outcome,[10],inactive
same,outcome,[11],inactive
same,AC50,[12],0.412 µM (active)
same,AC50,[14],0.639 µM (active)
CCOc1cccc(C2(N3CCN(c4ccccc4)CC3)CCC(C)CC2)c1 (centres undefined),outcome,[1],inactive
same,outcome,[3],inactive
same,outcome,[4],inactive
same,outcome,[5],inactive
same,outcome,[6],inactive
same,outcome,[7],inactive
same,outcome,[8],inactive
same,outcome,[9],inactive
same,outcome,[10],inactive
same,outcome,[11],inactive
same,outcome,[12],inactive
same,outcome,[17],inactive
same,outcome,[14],inactive
same,outcome,[16],inactive
